# Rows were chosen to be rich in hits. Some 8.9% of all compounds tested hit in one or more screens of this group.
# SW480 rerep: DNA re-replication induction in SW480 cells | AID 624297 | actives 1.8% (n = 340,000) | SW480 DNA re-replication, Hoechst DNA content imaging, 48 h | Potency, µM (doses to about 46.1 µM), for the others: at the highest dose re-replication activation, usual class: activators; further: potency means the concentration at half of the fitted maximal effect; % of control where 0% means no effect; nearly all actives have a fitted effect of over 55% in size
#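 SW480 cells exposed to compounds for 48 hr at 37 C, 5% CO2, then Hoechst-stained 40 min. Nuclear DNA content imaged by fluorescence scanning (405 nm excitation, 500-530 nm emission); re-replication scored as increased high-intensity nuclei.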
# MCF10A rerep: inducers of DNA re-replication in MCF 10A breast cells; MCF 10A DNA re-replication, Hoechst nuclear intensity, 48 h; Potency, µM (highest dose often 46.1 µM), without a hit: at the top dose activity, positive = re-replication, hits mostly activators; actives 2.9% (n = 350,000); AID 624296; further: potency means the concentration at half of the fitted maximal effect; % of control where 0% means no effect; nearly all actives have a fitted effect of over 50% in size
# D3 antag: blocks the human D3 dopamine receptor | P35462 | actives 2.5% (n = 360,000) | D3R cells, DiscoveRx beta-arrestin luminescence, antagonist mode; stronger effect = lower value | max response, negative = inhibition, %; in the data active means max response below about -50%; inconclusive means no clear call, values can overlap the other calls; further: on the % scale 0 is the no-effect control and ±100 the full control effect
# Target sequence (P35462 whole entry, looked up): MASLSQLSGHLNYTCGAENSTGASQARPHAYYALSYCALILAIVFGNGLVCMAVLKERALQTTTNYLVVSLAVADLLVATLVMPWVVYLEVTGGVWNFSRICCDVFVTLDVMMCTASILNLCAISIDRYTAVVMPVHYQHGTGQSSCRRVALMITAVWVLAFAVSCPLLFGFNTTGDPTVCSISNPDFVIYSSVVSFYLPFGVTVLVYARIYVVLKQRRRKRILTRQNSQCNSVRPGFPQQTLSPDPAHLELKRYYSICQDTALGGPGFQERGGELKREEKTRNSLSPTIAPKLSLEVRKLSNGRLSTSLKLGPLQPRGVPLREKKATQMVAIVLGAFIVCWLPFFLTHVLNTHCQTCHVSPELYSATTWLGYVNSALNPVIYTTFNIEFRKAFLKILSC
#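 Cells plated overnight at 1500 cells/well, then exposed to library compounds with dopamine controls for 90 minutes at 37 degrees C. DiscoveRx reagent added for 30–60 minutes at room temperature; luminescence read, quantitative HTS format.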
# D3 ag: activates the human D3 dopamine receptor. actives 0.58% (n = 410,000). AID 652048. max activation, %. P35462. D3R DiscoveRx beta-arrestin cells, luminescence, 90 min; in the data active means max activation above about 30%; further: 0% is about no effect
#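 Agonist-mode cell screen: cells plated at 1500/well and incubated overnight at 37 °C, then exposed to library compounds for 90 min at 37 °C. Detection reagent was added for 30–60 min at room temperature, and luminescence was read.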
# KB-3-1 cytotox: kills parental KB-3-1 adenocarcinoma cells | actives 1.4% (n = 400,000) | KB-3-1 viability, CellTiter-Glo ATP luminescence, 72 h | Potency, µM (top dose mostly 46.1 µM), hits mostly cytotoxic; further: potency means the concentration at half of the fitted maximal effect; on the % scale 0 is the no-effect control and ±100 the full control effect; nearly all actives have a fitted effect of over 60% in size
#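 KB-3-1 cells, DMEM (no phenol red) + 10% FBS; compound by pin transfer, 72 h, 37 °C. Readout: CellTiter-Glo luminescence after 10 min. Data normalized, curve-fitted.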
# KB-V1 cytotox: kills drug-selected multidrug resistant KB-V1 cells; actives 3.4% (n = 400,000); Potency, µM (highest dose often 46.1 µM), most hits filed as cytotoxic; KB-V1 MDR cells viability, CellTiter-Glo, 72 h; further: potency means the concentration at half of the fitted maximal effect; on the % scale 0 is the no-effect control and ±100 the full control effect; nearly all actives have a fitted effect of over 60% in size
#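 Potencies derive from concentration-effect curves fitted to normalized luminescence (CellTiter-Glo) of KB-V1 cells treated for 72 h at 37 degrees C in phenol-red-free DMEM containing 10% FBS.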
# * hit, by the source's call; i = inactive; u = inconclusive; x = not tested or not shown; [ ] = dose if it differs, or a comment. Unless noted, the call rests on the fitted dose curve; in most records, active means well fitted curve in the direction sought with a large enough effect; inconclusive means small, poorly fitted or top-dose-only effect, or another doubt; inactive means no such curve, though single readings can be large; an effect the other way counts as inactive or inconclusive.
SMILES,SW480 rerep,MCF10A rerep,D3 antag,D3 ag,KB-3-1 cytotox,KB-V1 cytotox
Cc1ccc2nc(NC(=O)c3cc(-c4ccco4)nc4ccccc34)sc2c1,15.0%,16.4µM*,11.1,-0.8,u,u
CCc1ccccc1-n1c(N)c(C(=O)OC)c2nc3ccccc3nc21,x,x,x,4.2,i,i
COc1ccc(/C=C/c2nccc3c2[nH]c2ccccc23)cc1,x,x,x,x,i,i
O=S(N1CCCCC1)C12CC3CC(CC(C3)C1)C2 (stereo not drawn),-7.6%,-0.1%,4.5,4.0,i,i
Cc1ccc2c(c1)[nH]c1c(N3CCN(Cc4ccccc4)CC3)ncnc12,u,u,23.9,18.7,u,u
Cc1csc(NC(=O)c2ccc(C)c(S(=O)(=O)N3CCCCC3)c2)n1,2.5%,7.1%,-13.4,0.5,u,9.2µM*
O=c1nc2ccccc2c2n1CC(CN1CCN(c3ccccc3F)CC1)N2 (stereo not drawn),-3.6%,u,-68.6*,-16.4,i,u
CCOc1ccccc1NC(=O)c1cc2c(=O)n(Cc3cccnc3)ccc2nc1C,x,x,x,-7.9,i,i
CCCCCCCCCCCCCCCC(=O)OCCC1CCN(CCCN2c3ccccc3Sc3ccc(S(=O)(=O)N(C)C)cc32)CC1,x,x,x,-22.8,x,x
O=C(/C=C/c1ccc([N+](=O)[O-])s1)N1CCCCC1,5.8µM*,u,-4.1,-2.2,14.6µM*,u
CC1=C(C(=O)N(C(C)C)C(C)C)CC(CC(=O)NCc2cccc3ccccc23)C(=O)N1Cc1ccc(F)cc1 (stereo not drawn),x,x,18.4,8.3,u,u
COc1cc(NC(=O)C(Cc2ccccc2)NS(=O)(=O)c2cccc3nsnc23)cc(OC)c1 (stereo not drawn),x,x,x,7.0,u,i
O=C(CSc1nnc(-c2cccnc2)n1C1CCCCC1)NC1CCCCC1,-8.6%,2.9%,-18.2,0.6,i,18.4µM*
O=C(/C=C/Nc1ccccc1)c1ccc(Cl)cc1Cl,0.1%,22.5%,0.0,-8.9,i,i
Cc1ccc(NC(=O)N2CCc3c([nH]c4ccccc34)C2c2ccccc2F)c(Cl)c1 (stereo not drawn),x,x,x,-13.6,u,u
CCCCNCC#CCOc1cc(C)ccc1C(C)C,-0.7%,1.8%,-52.0*,0.3,i,i
CCc1noc(C)c1C(=O)N1CCN(S(=O)(=O)c2cc(C)ccc2C)CC1,u,-3.0%,3.4,-8.6,x,x
CCOC(=O)c1cnc2c(ccc3ccccc32)c1Nc1ccc(C(C)=O)cc1,x,x,x,6.8,u,16.4µM*
COc1cc2c(cc1OC)C(COc1ccccc1OC)N(C(=O)c1ccc(S(=O)(=O)N3CCCC3)cc1)CC2 (stereo not drawn),x,x,x,-17.7,i,i
COc1ccc(-c2c(C#N)c(SCC(=O)Nc3cccc(Cl)c3)nc(C)c2C(=O)Nc2ccccc2)cc1OC,x,x,x,-2.0,i,i
Cc1ccc(/C=N/NC(=O)c2cc(-c3ccncc3)nc3ccccc23)o1,u,u,1.1,-11.3,5.8µM*,i
CCOC(=O)c1c(NC(=O)c2nn(CC)cc2Br)c(C#N)nn1-c1ccccc1,3.5%,-1.1%,9.4,12.4,i,16.4µM*
Cc1ccccc1Cn1c(CN2CCc3ccccc3C2)nc2c1c(=O)n(C)c(=O)n2C,1.7%,14.7%,-14.7,-4.5,i,23.1µM*
C/C(=N\Nc1nc2ccccc2[nH]1)c1ccc2c(c1)OCCO2,10.7%,12.5%,14.0,-1.8,u,u
CCc1ccc(NC(=O)c2ccc3c(O)c(S(=O)(=O)c4ccc(Cl)cc4)c(=O)[nH]c3c2)cc1,x,x,x,5.9,x,x
SMILES,SW480 rerep,MCF10A rerep,D3 antag,D3 ag,KB-3-1 cytotox,KB-V1 cytotox
C/C(=N\NC(=O)c1ccccc1Cl)c1ccccn1,u,u,u,-11.1,u,i
COc1cc(C(=O)OCC(=O)N2CCN(S(=O)(=O)c3ccc(C)cc3C)CC2)c([N+](=O)[O-])cc1OC,3.4%,4.1%,14.5,-5.4,i,9.2µM*
Cc1ccc(CCNC(=O)C(NS(=O)(=O)c2ccc3c(c2)oc(=O)n3C)C(C)C)cc1 (stereo not drawn),x,x,x,2.7,i,i
O=C(Cc1ccc(NC(=O)N2CCSc3ncccc32)cc1)NCc1ccccc1,x,x,x,4.9,i,i
CCCOc1ccc(CSc2nc3ccccc3[nH]2)cc1,-2.6%,28.3%,-65.3*,10.7,i,u
Cc1cc(S(=O)(=O)N2CCOCC2)ccc1OCC(=O)N1CCC(C(N)=O)CC1,-9.9%,-0.1%,7.5,-4.0,i,i
COc1ccc(C(=O)COC(=O)C(CC(C)C)N2C(=O)c3ccccc3C2=O)cc1 (stereo not drawn),-8.3%,-6.9%,8.1,4.7,i,8.2µM*
CC(C)CC(N)c1csc(NC(=O)c2cc(C(C)(C)C)nn2Cc2ccccc2)n1 (stereo not drawn),x,x,6.4,1.0,u,18.4µM*
N/C(=C\c1ccccc1)c1ccncc1,x,x,x,x,i,i
Cc1ccc(Cl)cc1NS(=O)(=O)c1ccc(N2CCCCS2(=O)=O)cc1,x,x,x,-5.1,x,x
Cc1ccc(NC(=O)CSc2nnc(-c3cccnc3)s2)cc1,-5.5%,0.6%,-3.7,12.3,i,i
Cc1[nH]c2ccccc2c1C(=O)CSc1nc2ccccc2c(=O)n1CCCN1CCOCC1,3.6%,14.6µM*,44.1,-3.5,i,i
O=c1[nH]ncc(N2CCN(Cc3ccccc3)CC2)c1Cl,-0.4%,-2.6%,-71.2*,-15.1,i,i
CCn1c(SCc2nc(CC(=O)Nc3ccccc3OC)no2)nnc1-c1cccs1,-4.9%,0.5%,14.3,0.5,i,5.8µM*
S=Cc1nc2ccccc2[nH]1,x,x,x,x,u,i
Cc1ccccc1C(=O)NCCSc1ccccc1,-10.4%,4.7%,-11.2,-0.6,i,i
CCN(CC)C(=O)CSc1nnc(-n2nc(C)cc2C)c2ccccc12,-9.1%,-6.0%,6.1,0.6,i,13µM*
N#Cc1cnc2nc1NCCCCCCC2,x,x,-16.1,-5.7,u,5.17µM*
COc1cc2ncnc(NCCc3ccccc3)c2cc1OC,-1.4%,2.9%,26.7,9.1,u,u
Cc1ccc(N=N/C(=C\O)C(=O)c2ccncc2)cc1,10.4%,u,-12.6,4.3,i,i
C/C(=N\NC(=O)Cn1c(C)nc2ccccc21)c1cccs1,-2.3%,3.0%,-8.8,-24.6,i,14.6µM*
O=C(NCCn1cc(SCc2ccccc2)c2ccccc21)c1c(F)cccc1F,-3.2%,0.4%,24.3,0.9,i,i
Cc1ccc(NNC(=O)C(=O)N2CCCCC2)cc1,20.1%,6.51µM*,-11.0,0.6,i,i

# Source: PubChem (National Center for Advancing Translational Sciences (NCATS))
